# Source: PubChem BioAssay (EPA / NIEHS)
# Results filed as inconclusive are left out. Calls of active or inactive are those of the source. The calls were made as follows, unless noted: active = hit-call score of the fitted dose curve at least 0.9, where 1 is the maximum; inconclusive = response in the unintended direction; inactive = score below 0.9.
# Assays:
# [1] = CCTE_Padilla_ZF_144hpf_TERATOSCORE: (Legacy) CCTE's 144 Hour Post-fertilization zebrafish Assay Teratoscore, Padilla Lab (AID 2283679; active = hit-call score of the fitted dose curve at least 0.9, where 1 is the maximum; inactive = score below 0.9;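 as to AC50: zebrafish embryos with chorions exposed by immersion from 6-8 hpf to 5 dpf with daily renewal; teratogenicity score from eye scoring of death hatching and malformations at 144 hpf; higher score means more developmental defects relative to DMSO baseline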)
# Summary of the method: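 Larvae scored by eye at 144 hpf for death, hatching and malformations after a day in clean Hanks'. Before that, daily-renewed exposure at 80 uM (0.4% DMSO, 26C) from roughly 6-8 hpf through 5 dpf, 4 embryos per chemical.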
# [2] = read-out: Glyceraldehyde-3-phosphate dehydrogenase (Homo sapiens) (UniProt P04406); test: CLD_GAPDH_6hr: CellzDirect (CLD) Gene Expression Assay for Baseline Control (Glyceraldehyde 3-phosphate dehydrogenase) at 6 hours (AID 2283681);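 also: active means increased signal relative to DMSO vehicle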
# Summary of the method: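 GAPDH baseline-control readout from qNPA (S1 nuclease digestion, probe hybridization, chemiluminescence) in lysates of cultured human hepatocytes harvested 6 h post-dosing. Chemicals tested at multiple concentrations versus 0.2% DMSO vehicle; microscopy-based cytotoxicity flagged yes/no.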
# [3] = read-out: xenobiotic metabolism (CYP1A2), CYP1A2 (gene 1544); test: CLD_CYP1A2_24hr: CellzDirect (CLD) Gene Expression Assay for xenobiotic metabolism (CYP1A2) at 24 hours (AID 2283683)
# Summary of the method: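 CYP1A2 mRNA induction measured by quantitative nuclease protection (chemiluminescent) in human primary hepatocytes 24 h after multi-concentration chemical dosing with daily fresh solutions. DMSO (0.2%) baseline; positive-direction fitting; morphology-based cytotoxicity noted.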
# [4] = read-out: Cytochrome P450 2C19 (Homo sapiens) (UniProt P33261); test: CLD_CYP2C19_24hr: CellzDirect (CLD) Gene Expression Assay for xenobiotic metabolism (CYP2C19) at 24 hours (AID 2283687);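 also: activity means mRNA induction above DMSO vehicle baseline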
# Summary of the method: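 CYP2C19 mRNA was quantified by qNPA chemiluminescence after 24 h of daily dosing of cultured human primary hepatocytes from two donors; vehicle was 0.2% DMSO, and increases over DMSO baseline were fitted.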
# [5] = read-out: organic anion transporter (SLCO1B1), SLCO1B1 (gene 10599); test: CLD_SLCO1B1_24hr: CellzDirect (CLD) Gene Expression Assay for organic anion transporter (SLCO1B1) at 24 hours (AID 2283690)
# Summary of the method: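 SLCO1B1 mRNA induction read at 24 h by quantitative nuclease protection assay (chemiluminescence), analyzed against DMSO baseline. Human hepatocyte cultures from separate donors received fresh dosing solutions daily; vehicle 0.2% DMSO; cytotoxicity flagged by phase-contrast morphology.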
# [6] = read-out: Glyceraldehyde-3-phosphate dehydrogenase (Homo sapiens) (UniProt P04406); test: CLD_GAPDH_24hr: CellzDirect (CLD) Gene Expression Assay for Baseline Control (Glyceraldehyde 3-phosphate dehydrogenase) at 24 hours (AID 2283692)
# Summary of the method: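 GAPDH baseline-control readout: qNPA chemiluminescent mRNA signal in human primary hepatocytes harvested 24 h after daily dosing, normalised to 0.2% DMSO with positive fitting direction; cytotoxicity annotated by phase-contrast morphology.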
# [7] = read-out: Cytochrome P450 2B6 (Homo sapiens) (UniProt P20813); test: CLD_CYP2B6_48hr: CellzDirect (CLD) Gene Expression Assay for xenobiotic metabolism (CYP2B6) at 48 hours (AID 2283699);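 also: actives raise transcript level above DMSO so potency reflects induction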
# Summary of the method: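 CYP2B6 transcript induction, read by quantitative nuclease protection (S1 digestion, chemiluminescent detection) 48 h after dosing, is fitted upward against 0.2% DMSO. Cultured human liver primary cells, two donor preparations, received fresh chemical daily over multiple concentrations.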
# [8] = read-out: Cytochrome P450 2C19 (Homo sapiens) (UniProt P33261); test: CLD_CYP2C19_48hr: CellzDirect (CLD) Gene Expression Assay for xenobiotic metabolism (CYP2C19) at 48 hours (AID 2283700);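 also: fitted upward so actives raise CYP2C19 mRNA above the 0.2% DMSO vehicle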
# Summary of the method: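 CYP2C19 mRNA induction read by chemiluminescent quantitative nuclease protection assay after 48 h, with fresh compound added daily for two days to cultured human liver hepatocytes. Activity fitted upward against 0.2% DMSO vehicle.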
# [9] = read-out: Cytochrome P450 3A4 (Homo sapiens) (UniProt P08684); test: CLD_CYP3A4_6hr: CellzDirect (CLD) Gene Expression Assay for xenobiotic metabolism (CYP3A4) at 6 hours (AID 2283680)
# Summary of the method: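 CYP3A4 mRNA induction, 6 h after dosing of cultured primary human hepatocytes from two donors, read by quantitative nuclease protection (qNPA, chemiluminescence). Vehicle 0.2% DMSO as baseline; morphology-based cytotoxicity annotated yes/no.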
# [10] = read-out: glucuronosyltransferase (UGT1A1), UGT1A1 (gene 54658); test: CLD_UGT1A1_24hr: CellzDirect (CLD) Gene Expression Assay for glucuronosyltransferase (UGT1A1) at 24 hours (AID 2283696)
# Summary of the method: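 UGT1A1 transcript induction was measured by quantitative nuclease protection assay (chemiluminescence) in human hepatocyte cultures 24 h after daily fresh dosing, with 0.2% DMSO as vehicle and baseline.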
# [11] = read-out: Cytochrome P450 3A4 (Homo sapiens) (UniProt P08684); test: CLD_CYP3A4_48hr: CellzDirect (CLD) Gene Expression Assay for xenobiotic metabolism (CYP3A4) at 48 hours (AID 2283698)
# Summary of the method: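 CYP3A4 induction read by qNPA chemiluminescence after 48 h, with fresh dosing solutions on consecutive days, in cultured human hepatocytes (two donors). Vehicle 0.2% DMSO as baseline; microscopy-based cytotoxicity annotated yes/no alongside data.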
# [12] = read-out: ABC Transporter (ABCB1), ABCB1 (gene 5243); test: CLD_ABCB1_24hr: CellzDirect (CLD) Gene Expression Assay for ABC Transporter (ABCB1) at 24 hours (AID 2283684)
# Summary of the method: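 ABCB1 mRNA induction versus 0.2% DMSO vehicle was read by qNPA chemiluminescence at 24 h. Cultured human hepatocytes from two donor preparations received daily fresh dosing, and phase-contrast cytotoxicity calls were annotated alongside the data.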
# [13] = read-out: Cytochrome P450 2B6 (Homo sapiens) (UniProt P20813); test: CLD_CYP2B6_24hr: CellzDirect (CLD) Gene Expression Assay for xenobiotic metabolism (CYP2B6) at 24 hours (AID 2283686)
# Summary of the method: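 qNPA chemiluminescent measurement of mRNA at 24 hours in human primary hepatocyte cultures from two donor preparations, with daily fresh dosing and 0.2% DMSO vehicle as baseline. Morphology-based cytotoxicity flagged yes/no.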
# [14] = read-out: Cytochrome P450 3A4 (Homo sapiens) (UniProt P08684); test: CLD_CYP3A4_24hr: CellzDirect (CLD) Gene Expression Assay for xenobiotic metabolism (CYP3A4) at 24 hours (AID 2283689)
# Summary of the method: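 CYP3A4 mRNA induction read by quantitative nuclease protection (chemiluminescence) 24 hr after dosing. Cultured human hepatocytes (two donor preparations) treated daily, vehicle 0.2% DMSO; phase-contrast morphology annotates cytotoxicity.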
# [15] = read-out: ABC Transporter (ABCB1), ABCB1 (gene 5243); test: CLD_ABCB1_48hr: CellzDirect (CLD) Gene Expression Assay for ABC Transporter (ABCB1) at 48 hours (AID 2283695)
# Summary of the method: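 ABCB1 mRNA was measured by quantitative nuclease protection assay (chemiluminescence) 48 h after dosing. Human hepatocyte cultures from two separate donors received fresh dosing solutions daily for two days, with 0.2% DMSO as vehicle. Positive-direction fit against DMSO.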
# [16] = read-out: Broad substrate specificity ATP-binding cassette transporter ABCG2 (Homo sapiens) (UniProt Q9UNQ0); test: CLD_ABCG2_24hr: CellzDirect (CLD) Gene Expression Assay for ABC Transporter (ABCG2) at 24 hours (AID 2283685)
# Summary of the method: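 ABCG2 mRNA induction, read as gain of chemiluminescent signal over 0.2% DMSO, was measured by quantitative nuclease protection at 24 h. Cultured human liver hepatocytes were given fresh dosing solutions of test chemicals at several concentrations each day.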
# [17] = read-out: Cytochrome P450 2C9 (Homo sapiens) (UniProt P11712); test: CLD_CYP2C9_24hr: CellzDirect (CLD) Gene Expression Assay for xenobiotic metabolism (CYP2C9) at 24 hours (AID 2283688)
# Summary of the method: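 Induction of CYP2C9 mRNA was quantified by quantitative nuclease protection assay (chemiluminescence), gain of signal versus 0.2% DMSO vehicle, 24 h after dosing. Human primary hepatocytes (two donors) received fresh chemical daily at multiple concentrations; morphology-based cytotoxicity flagged yes/no.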
# Sequence of Cytochrome P450 2C19 (Homo sapiens) (P33261 whole entry, looked up): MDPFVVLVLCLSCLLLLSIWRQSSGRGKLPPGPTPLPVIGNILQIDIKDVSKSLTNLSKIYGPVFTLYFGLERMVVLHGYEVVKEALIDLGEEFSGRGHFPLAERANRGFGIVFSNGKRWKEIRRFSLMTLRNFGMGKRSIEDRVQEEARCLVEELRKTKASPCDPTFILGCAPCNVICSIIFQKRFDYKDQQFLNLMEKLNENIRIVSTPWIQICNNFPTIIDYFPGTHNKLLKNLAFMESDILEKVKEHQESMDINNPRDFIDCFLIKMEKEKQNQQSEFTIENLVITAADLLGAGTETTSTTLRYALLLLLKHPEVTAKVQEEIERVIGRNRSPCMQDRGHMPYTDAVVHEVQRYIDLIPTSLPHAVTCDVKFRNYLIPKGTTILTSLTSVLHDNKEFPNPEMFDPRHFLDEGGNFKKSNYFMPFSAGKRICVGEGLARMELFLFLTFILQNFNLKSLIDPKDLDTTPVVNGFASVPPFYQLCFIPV
# Sequence of Glyceraldehyde-3-phosphate dehydrogenase (Homo sapiens) (P04406 whole entry, looked up): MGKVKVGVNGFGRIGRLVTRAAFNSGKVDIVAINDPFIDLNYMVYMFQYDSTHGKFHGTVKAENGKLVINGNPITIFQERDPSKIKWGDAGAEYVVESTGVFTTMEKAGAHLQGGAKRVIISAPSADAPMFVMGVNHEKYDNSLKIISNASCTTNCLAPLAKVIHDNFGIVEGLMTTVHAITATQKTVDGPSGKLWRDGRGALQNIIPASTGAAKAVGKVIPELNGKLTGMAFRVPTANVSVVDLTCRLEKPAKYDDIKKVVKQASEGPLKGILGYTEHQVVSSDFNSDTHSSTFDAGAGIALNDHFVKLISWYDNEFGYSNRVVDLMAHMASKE
# Sequence of Cytochrome P450 3A4 (Homo sapiens) (P08684 whole entry, looked up): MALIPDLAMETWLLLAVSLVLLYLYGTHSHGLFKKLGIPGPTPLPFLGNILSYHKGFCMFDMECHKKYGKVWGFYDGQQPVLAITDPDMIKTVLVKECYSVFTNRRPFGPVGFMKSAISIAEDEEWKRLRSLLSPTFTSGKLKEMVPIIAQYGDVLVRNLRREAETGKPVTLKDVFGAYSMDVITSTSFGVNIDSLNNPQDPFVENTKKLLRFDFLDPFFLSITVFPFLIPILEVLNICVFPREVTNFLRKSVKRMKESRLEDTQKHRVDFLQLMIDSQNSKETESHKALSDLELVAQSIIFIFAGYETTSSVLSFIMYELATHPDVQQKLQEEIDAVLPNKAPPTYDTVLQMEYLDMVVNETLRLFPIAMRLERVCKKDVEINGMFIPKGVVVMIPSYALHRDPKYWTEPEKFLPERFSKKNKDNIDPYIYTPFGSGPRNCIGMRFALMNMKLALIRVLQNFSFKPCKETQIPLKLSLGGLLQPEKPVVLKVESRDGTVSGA
# Sequence of Broad substrate specificity ATP-binding cassette transporter ABCG2 (Homo sapiens) (Q9UNQ0 whole entry, looked up): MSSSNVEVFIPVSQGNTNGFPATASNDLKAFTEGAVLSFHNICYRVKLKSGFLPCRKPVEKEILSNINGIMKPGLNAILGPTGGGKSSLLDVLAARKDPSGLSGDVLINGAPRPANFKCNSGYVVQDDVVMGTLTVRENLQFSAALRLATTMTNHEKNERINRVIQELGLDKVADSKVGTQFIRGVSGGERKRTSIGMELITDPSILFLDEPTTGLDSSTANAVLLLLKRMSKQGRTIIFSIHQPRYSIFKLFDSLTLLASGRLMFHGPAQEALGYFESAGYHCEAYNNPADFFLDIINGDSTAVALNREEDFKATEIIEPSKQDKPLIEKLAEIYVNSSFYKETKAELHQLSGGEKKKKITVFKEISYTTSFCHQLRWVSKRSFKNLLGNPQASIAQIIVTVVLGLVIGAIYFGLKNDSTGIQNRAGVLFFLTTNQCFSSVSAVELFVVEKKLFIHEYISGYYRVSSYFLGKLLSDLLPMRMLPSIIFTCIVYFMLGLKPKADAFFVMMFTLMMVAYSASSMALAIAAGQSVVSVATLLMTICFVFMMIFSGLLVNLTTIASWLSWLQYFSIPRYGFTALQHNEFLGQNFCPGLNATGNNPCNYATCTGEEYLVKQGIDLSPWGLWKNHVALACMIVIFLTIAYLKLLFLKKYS
compound,measurement,setting,value
O=C1C2CC=CCC2C(=O)N1SC(Cl)(Cl)Cl (centres undefined),AC50,[1],1.96 µM (active)
same,outcome,[2],inactive
same,outcome,[3],inactive
same,outcome,[4],inactive
same,outcome,[5],inactive
same,outcome,[6],inactive
same,outcome,[7],inactive
same,outcome,[8],inactive
COc1ccc(-c2ccccc2)cc1NNC(=O)OC(C)C,AC50,[1],17.8 µM (active)
same,outcome,[9],inactive
same,outcome,[2],inactive
same,outcome,[6],inactive
same,outcome,[10],inactive
same,outcome,[11],inactive
same,outcome,[8],inactive
N#CN=C1SCCN1Cc1ccc(Cl)nc1,outcome,[1],inactive
same,outcome,[2],inactive
same,outcome,[3],inactive
same,outcome,[12],inactive
same,AC50,[13],11.6 µM (active)
same,outcome,[4],inactive
same,AC50,[14],10.9 µM (active)
same,outcome,[6],inactive
same,outcome,[10],inactive
same,AC50,[11],20 µM (active)
same,AC50,[7],9.25 µM (active)
same,outcome,[8],inactive
COC(=O)NS(=O)(=O)c1ccc(N)cc1,outcome,[1],inactive
same,outcome,[9],inactive
same,outcome,[3],inactive
same,outcome,[4],inactive
same,outcome,[14],inactive
same,outcome,[5],inactive
same,outcome,[10],inactive
same,outcome,[11],inactive
same,outcome,[8],inactive
CC1(C)CON(Cc2ccccc2Cl)C1=O,outcome,[1],inactive
same,outcome,[2],inactive
same,outcome,[3],inactive
same,AC50,[13],20 µM (active)
same,outcome,[4],inactive
same,outcome,[5],inactive
same,outcome,[6],inactive
same,outcome,[10],inactive
same,AC50,[11],5.13 µM (active)
same,AC50,[7],3.23 µM (active)
same,outcome,[8],inactive
CCNP(=S)(OC)O/C(C)=C/C(=O)OC(C)C (centres undefined),AC50,[1],40.6 µM (active)
same,outcome,[2],inactive
same,AC50,[3],4.58 µM (active)
same,outcome,[12],inactive
same,AC50,[13],0.981 µM (active)
same,AC50,[14],1.94 µM (active)
same,AC50,[10],1.7 µM (active)
same,AC50,[11],0.654 µM (active)
same,AC50,[7],0.598 µM (active)
CN/C(=N\[N+](=O)[O-])NCc1cnc(Cl)s1,outcome,[1],inactive
O=c1n(Cl)c(=O)n(Cl)c(=O)n1Cl,outcome,[1],inactive
same,outcome,[2],inactive
same,outcome,[13],inactive
same,outcome,[4],inactive
same,outcome,[5],inactive
same,outcome,[6],inactive
same,outcome,[15],inactive
same,outcome,[10],inactive
same,outcome,[8],inactive
CC(C)N1C(=O)c2ccccc2NS1(=O)=O,outcome,[1],inactive
same,outcome,[2],inactive
same,outcome,[12],inactive
same,outcome,[16],inactive
same,outcome,[13],inactive
same,outcome,[4],inactive
same,outcome,[6],inactive
same,outcome,[10],inactive
same,outcome,[11],inactive
same,outcome,[8],inactive
CCCCC(C#N)(Cn1cncn1)c1ccc(Cl)cc1 (centres undefined),AC50,[1],62.6 µM (active)
same,AC50,[9],2.99 µM (active)
same,AC50,[3],20 µM (active)
same,outcome,[12],inactive
same,outcome,[5],inactive
same,outcome,[10],inactive
same,AC50,[11],20 µM (active)
C=CCOC(=O)C(C)(C)OC(=O)c1cc(-n2c(=O)cc(C(F)(F)F)n(C)c2=O)ccc1Cl,AC50,[1],0.00588 µM (active)
same,outcome,[2],inactive
same,outcome,[12],inactive
same,outcome,[4],inactive
same,outcome,[6],inactive
same,outcome,[15],inactive
same,outcome,[10],inactive
same,AC50,[11],2.79 µM (active)
same,outcome,[8],inactive
CO/N=C(/C1=NOCCO1)c1ccccc1Oc1ncnc(Oc2ccccc2Cl)c1F,AC50,[1],0.182 µM (active)
same,outcome,[2],inactive
same,outcome,[3],inactive
same,outcome,[12],inactive
same,outcome,[13],inactive
same,outcome,[17],inactive
same,outcome,[5],inactive
same,outcome,[6],inactive
same,outcome,[11],inactive
same,AC50,[7],1.89 µM (active)
same,outcome,[8],inactive
O=C(O)c1c(Cl)ccc2cc(Cl)cnc12,outcome,[1],inactive
same,outcome,[2],inactive
same,outcome,[3],inactive
same,outcome,[12],inactive
same,outcome,[16],inactive
same,outcome,[13],inactive
same,outcome,[4],inactive
same,outcome,[5],inactive
same,outcome,[6],inactive
same,outcome,[10],inactive
same,outcome,[11],inactive
same,outcome,[8],inactive
COP(=O)(OC)O/C(C)=C/C(=O)N(C)C,outcome,[1],inactive
same,outcome,[2],inactive
same,outcome,[3],inactive
same,outcome,[13],inactive
same,outcome,[4],inactive
same,outcome,[17],inactive
same,outcome,[5],inactive
same,outcome,[11],inactive
same,outcome,[8],inactive
